In the library only some 8% were active in any assay of this set; here they are far more common.
HT1080 IDH1KD tx – kills HT-1080 cells with IDH1 knockdown. 360,000 compounds, 2% hits. HT-1080 IDH1 knockdown viability, ATP luminescence, 48 h. Potency, µM (doses to about 46.1 µM), hits mostly cytotoxic
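Knockdown cells (IDH1KD HT-1080) received compounds 2 h after plating at 750 cells/well and were kept 48 h at 37 °C in 5% FBS RPMI. A CellTiter-Glo luminescence read gave % activity for curve fitting.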
HT1080NT lethal – kills 2HG-producing HT-1080-NT fibrosarcoma cells; HT-1080-NT fibrosarcoma viability, CellTiter-Glo ATP luminescence, 48 h; 360,000 compounds, 1.6% hits; Potency, µM (highest dose often 46.1 µM), most hits filed as cytotoxic;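 note: NT is the 2HG producing partner of a matched IDH1 knockdown line; nearly all actives have a fitted effect of over 55% in size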
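Viability by CellTiter-Glo luminescence after 48 h compound exposure at 37C of HT-1080-NT cells (750/well, RPMI, 5% FBS). % activity scaled between DMSO wells and medium-only wells, then curve-fitted and categorized by curve class.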
MCF10A rereplic – DNA re-replication induction in MCF 10a cells; MCF 10A DNA re-replication, Hoechst nuclear intensity, 48 h; Potency, µM (highest dose often 46.1 µM), usual class: activators; 350,000 compounds, 2.9% hits; AID 624296; note: nearly all actives have a fitted effect of over 50% in size
SW480 rereplic – induces DNA re-replication in SW480 colon adenocarcinoma cells; Potency, µM (highest dose often 46.1 µM), most hits filed as activators; 340,000 compounds, 1.8% hits; AID 624297; SW480 DNA re-replication, Hoechst DNA content imaging, 48 h; note: nearly all actives have a fitted effect of over 55% in size
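Hoechst fluorescence of nuclei (405 nm excitation, 500-530 nm emission) measured by plate-scanning imager after 48 hr compound exposure at 37 C; re-replication scored as increased number of nuclei with elevated intensity.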
KB-3-1 tox – kills parental KB-3-1 adenocarcinoma cells | KB-3-1 viability, CellTiter-Glo ATP luminescence, 72 h | Potency, µM (highest dose often 46.1 µM), hits mostly cytotoxic | 400,000 compounds, 1.4% hits; note: nearly all actives have a fitted effect of over 60% in size
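Cytotoxicity measured as CellTiter-Glo luminescence after 72 h at 37 C. Compound titrations were pinned onto drug-naive KB-3-1 parental adenocarcinoma cells grown in DMEM with 10% FBS, and normalized data fitted to concentration-response curves.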
KB-V1 MDR tox – KB-V1 MDR subline cytotoxicity | Potency, µM (series often up to 46.1 µM), actives largely listed as cytotoxic | AID 1347076 | 400,000 compounds, 3.4% hits | KB-V1 MDR cells viability, CellTiter-Glo, 72 h; note: nearly all actives have a fitted effect of over 60% in size
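KB-V1 MDR subline cells in DMEM (phenol-red free, 10% FBS) exposed to compounds in qHTS concentration series for 72 h at 37 degrees C. Viability read by CellTiter-Glo luminescence; concentration-effect curves fitted after normalization and correction.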
Each line names hits and unclear results; the compound was inactive in the other large screens. Calls come from the whole dose curve; as a rule, active = well fitted curve in the direction sought with a large enough effect; inconclusive = small, poorly fitted or top-dose-only effect, or another doubt; inactive = no such curve, though single readings can be large; an effect the other way counts as inactive or inconclusive.

COC(=O)c1sc(NC(=O)c2oc3ccccc3c2C)nc1C	none
CCCCCOc1ccc(/C=C/c2c([N+](=O)[O-])c(=O)n(C)c(=O)n2C)cc1	MCF10A rereplic inconclusive, SW480 rereplic inconclusive, KB-3-1 tox inconclusive
COc1cccc(Nc2nc(C(N)Cc3ccccc3)cs2)n1 (stereo unspecified)	HT1080 IDH1KD tx 11.6µM, HT1080NT lethal 29.1µM, KB-3-1 tox inconclusive, KB-V1 MDR tox inconclusive (no result: MCF10A rereplic, SW480 rereplic)
CCCCc1nc2n[nH]c(N)c2c2c1CCC2	KB-3-1 tox inconclusive, KB-V1 MDR tox 0.65µM
COc1ccc(-c2csc(N(CCCN(C)C)C(=O)c3cccs3)n2)cc1	HT1080 IDH1KD tx 11µM, HT1080NT lethal 13µM, KB-V1 MDR tox 7.3µM
Cc1c(NC(=O)c2cc3c(=O)n4ccccc4nc3s2)c(=O)n(-c2ccccc2)n1C	none
O=C(CSc1nc2ccccc2s1)N1c2ccccc2Sc2ccccc21	MCF10A rereplic inconclusive, KB-3-1 tox inconclusive, KB-V1 MDR tox 20.6µM
CCOC(=O)c1[nH]cnc1N=Nc1c(O)ccc2ccccc12	HT1080 IDH1KD tx 6.5µM, HT1080NT lethal 5.8µM, MCF10A rereplic inconclusive, SW480 rereplic inconclusive, KB-V1 MDR tox inconclusive
CCOc1cc(C(=O)Nc2ccc3c(c2)OCO3)ccc1OC(F)F	KB-V1 MDR tox 21µM
CCCOc1ccc2c3c(c(=O)oc2c1OCCC)CCCC3	none
CCOC(=O)C1=C(N)n2c(s/c(=C\c3cccnc3)c2=O)=C(C#N)C1c1cccnc1 (stereo unspecified)	none
COc1ccc(C(=O)Nc2ncccc2C)cc1S(=O)(=O)N1CCCc2ccccc21	KB-V1 MDR tox inconclusive
O=C(c1cc2nc(-c3ccccc3)cc(-c3ccccc3)n2n1)N1CCN(C(=O)c2ccco2)CC1	MCF10A rereplic inconclusive, KB-3-1 tox inconclusive, KB-V1 MDR tox 20.6µM
CC(=O)c1ccc(N2CCN(c3ccc(C(F)(F)F)cn3)CC2)cc1	KB-3-1 tox inconclusive, KB-V1 MDR tox 7.31µM
Cc1cccc(C)c1OCC(=O)Nc1nnc(C2CCCO2)s1 (stereo unspecified)	SW480 rereplic inconclusive, KB-V1 MDR tox 18µM
CC1CC(C)CN(C(=O)c2cc3c(=O)n4ccccc4nc3s2)C1 (stereo unspecified)	MCF10A rereplic 21µM
CN1CCCC(n2nc(Cc3ccc(Cl)cc3)c3ccccc3c2=O)CC1 (stereo unspecified)	HT1080 IDH1KD tx 4.1µM, HT1080NT lethal 5.2µM, KB-3-1 tox 6.5µM, KB-V1 MDR tox inconclusive
COc1cc(NC(=O)c2cc(-c3cccc(O)c3)on2)cc(OC)c1OC	HT1080 IDH1KD tx inconclusive, HT1080NT lethal inconclusive, KB-3-1 tox 12µM
Cc1ccnc(NC(=O)CCC(=O)N(Cc2ccco2)C(C(=O)NC(C)C)c2ccc(F)cc2)c1 (stereo unspecified)	none
CCOC(=O)C1(Cc2ccccc2C(F)(F)F)CCN(CC(O)CO)CC1 (stereo unspecified)	none
COc1ccc2cc(CN(CC3CCCO3)S(=O)(=O)c3ccc(C(C)=O)cc3)c(=O)[nH]c2c1 (stereo unspecified)	none
O=C(CC1C(=O)OCN1C(=O)OCc1ccccc1)OCC(=O)c1ccccc1 (stereo unspecified)	none
N#CC(c1cccc(Cl)c1)c1ccc2c(C(F)(F)F)cc(C(F)(F)F)nc2n1 (stereo unspecified)	HT1080 IDH1KD tx inconclusive, HT1080NT lethal 9.2µM, MCF10A rereplic inconclusive, SW480 rereplic inconclusive, KB-3-1 tox inconclusive, KB-V1 MDR tox 0.92µM
N/C(=N\N=C\c1ccnc2ccccc12)SC1CC(=O)N(c2ccc(Br)cc2)C1=O (stereo unspecified)	MCF10A rereplic 7.31µM
C=CCn1c(SCC(=O)NCCCC(=O)OCC)nc2scc(-c3ccco3)c2c1=O	KB-V1 MDR tox inconclusive
COC(=O)c1ccc(-n2c(C)cc(C(=O)CCl)c2C)cc1	HT1080 IDH1KD tx inconclusive, HT1080NT lethal inconclusive, MCF10A rereplic 12µM, SW480 rereplic inconclusive, KB-3-1 tox inconclusive
CCC(C)Oc1cccc(C(=O)Nc2ccccc2N2CCOCC2)c1 (stereo unspecified)	none
COc1ccc(C(=O)Oc2c(C)occc2=O)cc1OC	KB-V1 MDR tox inconclusive
COc1cc([N+](=O)[O-])cc(/C=N/NC(=O)c2cc(C)nc3ccccc23)c1O	HT1080 IDH1KD tx 13µM, HT1080NT lethal inconclusive, MCF10A rereplic inconclusive, SW480 rereplic inconclusive, KB-3-1 tox inconclusive
Cc1ccc(-c2ccccc2)n1-c1ccc(C(=O)O)cc1	MCF10A rereplic inconclusive
COc1cccc(N2CCN(C(=O)c3cn(Cc4ccccc4)nc3-c3cccnc3)CC2)c1	HT1080 IDH1KD tx 3.3µM, HT1080NT lethal 5.8µM, MCF10A rereplic 5.2µM, SW480 rereplic 4.1µM, KB-3-1 tox 1.8µM, KB-V1 MDR tox inconclusive
CC1CCCCC1NC(=O)c1cc2c(=O)n3ccccc3nc2n1C (stereo unspecified)	SW480 rereplic inconclusive
N=c1c(S(=O)(=O)c2ccc(Br)cc2)cc2c(=O)n3ccccc3nc2n1CCN1CCOCC1	MCF10A rereplic 16µM, SW480 rereplic inconclusive
CCOCc1ccccc1Nc1ncnc2onc(-c3ccc(Cl)cc3)c12	none (no result: HT1080 IDH1KD tx, HT1080NT lethal, MCF10A rereplic, SW480 rereplic)
COC(=O)c1ccc2[nH]c3cccc(/C(=C/c4ccccc4)c4ccccc4)c3c2c1	HT1080 IDH1KD tx inconclusive, HT1080NT lethal inconclusive, MCF10A rereplic 12µM, KB-3-1 tox inconclusive, KB-V1 MDR tox inconclusive
CCCCC(=O)NC(c1ccc(OC)cc1)c1ccc2cccnc2c1O (stereo unspecified)	HT1080 IDH1KD tx inconclusive, HT1080NT lethal inconclusive, KB-3-1 tox inconclusive (no result: MCF10A rereplic, SW480 rereplic)
C[C@@]12C(C[C@H](O)[C@@]34C[C@@H](CCC13)[C@@H](CO)C4=O)[C@](C)(C(=O)O)CC[C@@H]2O (stereo partly specified)	HT1080 IDH1KD tx inconclusive, HT1080NT lethal 29µM (no result: MCF10A rereplic, SW480 rereplic)
Cc1noc(C)c1COc1ccc(C(=O)N2CCN(S(=O)(=O)c3ccc(F)cc3)CC2)cc1	KB-V1 MDR tox 8.2µM
COCC(C)N=C1NN=C(c2ccc(NC(C)=O)cc2)CS1 (stereo unspecified)	MCF10A rereplic 5.8µM, SW480 rereplic inconclusive
O=C(/C=C\c1ccc2c(c1)OCO2)NC1(C(=O)Nc2ccc3c(c2)OCO3)CCCCC1	MCF10A rereplic inconclusive
Cc1ccc(C)c(N2CCN(S(=O)(=O)c3cc(-c4cc(C)no4)ccc3C)CC2)c1	none (no result: HT1080 IDH1KD tx, HT1080NT lethal, MCF10A rereplic, SW480 rereplic)
CC1(C)Cc2c(C#N)c(N3CCN(C(=O)c4ccccc4)CC3)nc(-c3ccco3)c2CS1	MCF10A rereplic 13µM, KB-3-1 tox inconclusive, KB-V1 MDR tox inconclusive
CCc1cccc(NC(=O)c2c(N3CCCC3=O)c3cc(C)ccc3n2C)c1	KB-3-1 tox inconclusive, KB-V1 MDR tox 18.4µM (no result: HT1080 IDH1KD tx, HT1080NT lethal, MCF10A rereplic, SW480 rereplic)
CCCCCn1c(CN2CCN(Cc3ccccc3)CC2)nc2c1c(=O)[nH]c(=O)n2C	none
CCOc1ccc(Nc2nc(NCCN3CCOCC3)nc(OC)n2)cc1	KB-V1 MDR tox 18.4µM
